In the library only some 8.3% were active in any assay of this set; here they are far more common.
SW480 rerep: A quantitative high throughput screen for small molecules that induce DNA re-replication in SW480 colon adenocarcinoma cells. AID 624297, 2012. actives 1.8% (n = 340,000). SW480 DNA re-replication, Hoechst DNA content imaging, 48 h. Potency, µM (series often up to 46.1 µM), without a hit: at the highest dose re-replication activation, hits mostly activators; further: potency means the concentration at half of the fitted maximal effect; % of control where 0% means no effect; nearly all actives have a fitted effect of over 55% in size
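Treated cells incubate 48 hr (37 C, 5% CO2), are stained 40 min with Hoechst, and nuclear fluorescence is enumerated; a rise in nuclei with high DNA signal marks re-replication.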
MCF10A rerep: A quantitative high throughput screen for small molecules that induce DNA re-replication in MCF 10a normal breast cells; MCF 10A DNA re-replication, Hoechst nuclear intensity, 48 h; Potency, µM (series often up to 46.1 µM), for inactives: top-dose activity, positive = re-replication, most hits filed as activators; actives 2.9% (n = 350,000); further: potency means the concentration at half of the fitted maximal effect; % of control where 0% means no effect; nearly all actives have a fitted effect of over 50% in size
VP16 counter: VP16 counterscreen qHTS for inhibitors of ROR gamma transcriptional activity; Drosophila S2 Gal4-VP16 UAS-luciferase, luminescence, 20 h; Potency, µM (highest dose often 53.6 µM), without a hit: at the top dose activity, negative = inhibition, most hits filed as inhibitors; actives 3.5% (n = 310,000); AID 2546, 2010;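 further: Gal4-VP16 expression switched on by copper sulfate through the metallothionein promoter; potency means the concentration at half of the fitted maximal effect; on the % scale 0 is the no-effect control and ±100 the full control effect; nearly all actives have a fitted effect of over 50% in size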
BCR signal inh: qHTS Assay to Find Inhibitors of Chronic Active B-Cell Receptor Signaling | Potency, µM (top dose mostly 46.1 µM), for the others: top-dose activity change, negative = inhibition, usual class: inhibitors | ABC-DLBCL IkBa-CBG/CBR reporter, luminescence ratio, 4 h | actives 0.05% (n = 340,000); active means well fitted inhibition curve with a large enough effect in the signal ratio, with a control signal flat, not every such curve was filed as active; inconclusive means small, poorly fitted or top-dose-only effect, or effect the other way, or a change in a side signal; the % refers to the signal ratio;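 further: potency means the concentration at half of the fitted maximal effect; plate controls were basal doxycycline-induced cells for no effect and cells given 10 µM MG132 for full effect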
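Doxycycline induced both beetle luciferases in TMD8 lymphoma cells; IKK-driven degradation limits the IkappaBalpha-fused green signal, while red luminescence normalises for cell number and nonspecific effects. Compounds tested up to 46 uM, 4 hrs.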
Giardia killer: Small Molecules that selectively kill Giardia lamblia: qHTS; Giardia lamblia trophozoite viability; activity change, % at 7.66 µM, hits read low; actives 0.15% (n = 340,000); AID 540267, 2011; in the data active means activity change below about -80%; inconclusive means between about -30% and that limit;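 further: parasites exposed to compound for two days anaerobically before the ATP read; on the % scale 0 is the no-effect control and ±100 the full control effect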
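Luminescence from cellular ATP indicates surviving trophozoites (100 cells/well) following 48 hrs anaerobic compound treatment at 37 deg C; signal develops 15-30 min at room temperature.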
RORgamma inh: qHTS for inhibitors of ROR gamma transcriptional activity; Nuclear receptor ROR-gamma (Mus musculus), P51450; Drosophila S2 Gal4-RORgamma UAS-luciferase reporter, 20 h; Potency, µM (series often up to 53.6 µM), without a hit: at the highest dose activity change, negative = inhibition, hits mostly inhibitors; actives 5.4% (n = 310,000); AID 2551, 2010; further: potency means the concentration at half of the fitted maximal effect; on the % scale 0 is the no-effect control and ±100 the full control effect; nearly all actives have a fitted effect of over 60% in size
Target sequence (P51450 whole entry, looked up, the tested form may be a part): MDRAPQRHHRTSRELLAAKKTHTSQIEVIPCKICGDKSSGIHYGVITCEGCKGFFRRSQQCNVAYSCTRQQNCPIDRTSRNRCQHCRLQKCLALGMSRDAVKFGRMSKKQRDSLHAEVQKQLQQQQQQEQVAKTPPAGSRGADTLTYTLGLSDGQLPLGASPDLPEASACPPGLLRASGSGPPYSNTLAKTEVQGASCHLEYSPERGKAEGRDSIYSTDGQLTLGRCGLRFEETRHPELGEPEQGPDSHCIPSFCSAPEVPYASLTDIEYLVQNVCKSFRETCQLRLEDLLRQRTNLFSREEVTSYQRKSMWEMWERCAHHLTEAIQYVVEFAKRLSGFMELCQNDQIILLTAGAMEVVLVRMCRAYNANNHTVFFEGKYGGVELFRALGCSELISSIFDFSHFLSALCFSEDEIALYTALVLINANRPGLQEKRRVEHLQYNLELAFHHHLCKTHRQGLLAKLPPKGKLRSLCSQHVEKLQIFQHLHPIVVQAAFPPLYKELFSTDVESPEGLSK
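ROR gamma transcriptional activity was tracked as Gal4-UAS luciferase output in stably transfected Drosophila Schneider cells, with compound added 1 hr before 700 uM copper sulfate induction and a 20 hr ambient-temperature incubation.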
Numbers without * were called inactive; ? = inconclusive; nt = no result given; [ ] = another dose, or the depositor's remark. Unless noted, the call rests on the fitted dose curve; in most records, active means well fitted curve in the direction sought with a large enough effect; inconclusive means small, poorly fitted or top-dose-only effect, or another doubt; inactive means no such curve, though single readings can be large; an effect the other way counts as inactive or inconclusive.

SMILES	SW480 rerep	MCF10A rerep	VP16 counter	BCR signal inh	Giardia killer	RORgamma inh
Cc1ccc(N(CC(=O)Nc2ccc(F)c(Cl)c2)S(=O)(=O)c2c(C)noc2C)cc1	9%	12µM*	1%	?	-5	31%
COc1ccc(N2CCN(S(=O)(=O)c3ccc(C(=O)NCc4ccco4)cc3)CC2)cc1	-2%	4%	-29%	9%	-18	-33%
CC(=O)[C@@H]1[C@@H]2C(=O)N(Cc3ccccc3)C(=O)[C@@H]2C2c3ccccc3C=CN21 (stereo partly drawn)	4%	5.8µM*	-2%	?	4	-27%
COc1ccc(NC(=O)/C(Cl)=C(/Cl)S(=O)Cc2ccccc2)cn1 (stereo not drawn)	?	?	1.1µM*	?	-21	1µM*
CC(=O)c1ccc(N2CCN(S(=O)(=O)c3ccc4c(c3)CC(C)N4C(=O)C3CC3)CC2)cc1 (stereo not drawn)	?	-2%	11µM*	9%	-2	-41%
CCOC(=O)c1ccccc1NC(=O)COc1ccccc1	0%	12%	1%	?	4	1%
CCOCCCn1c(SCC(=O)Nc2ccc(C(C)C)cc2)nc2c(sc3ccccc32)c1=O	nt	nt	nt	-5%	nt	nt
CC(C)(C)c1ccc(OCC(=O)Nc2ccc(-c3nc4cccnc4o3)cc2)cc1	14%	16µM*	10%	nt	-11	-21%
Cc1c(NC(=O)C(C)Oc2cccc(F)c2)c(=O)n(-c2ccccc2)n1C (stereo not drawn)	23µM*	-5%	nt	3%	39	nt
CCCN(CCC)CCNS(=O)(=O)c1ccc2c(c1)CCN2C(=O)C1CCC1	12µM*	2.6µM*	-6%	5%	-2	-2%
C[C@H](NC(=O)NCc1ccc(F)cc1)C(=O)O	?	-9%	-8%	5%	-9	3%
COc1cc(C)ccc1OCCCOc1ccccc1Br	-7%	12%	-23%	1%	-8	13µM*
CCOc1ccccc1NC(=O)CSc1c(C)cnc2c1c(=O)n(C)c(=O)n2C	nt	nt	nt	-11%	nt	nt
O=C(N/N=C/c1cn(CCOc2ccccc2)c2ccccc12)c1ccncc1	-6%	0%	10µM*	-1%	12	6.3µM*
CCc1ccc(NC(=O)CSc2nc3ccccc3nc2N2CCCCC2)cc1	2%	10µM*	-13%	?	25	-1%
Cc1ccc(/C=N/NC(=O)CNC(=O)COc2ccccc2)cc1	-3%	5%	2%	4%	-11	10%
COc1ccc(/C=C(\NC(=O)c2ccc(C)cc2)C(=O)Nc2ccc(C(=O)O)cc2)cc1	-7%	-8%	10%	9%	-8	-3%
C=CCN(CC=C)C(=S)Nc1ccc2nsnc2c1	1%	1%	6.3µM*	?	20	3.5µM*
COc1cc(OC)c(C(=O)O/N=C(\N)c2ccccn2)cc1OC	-2%	-4%	2%	-9%	-22	27%
CC(C)(C)c1ccc(OCCC(=O)Nc2cccc(S(=O)(=O)NC3=NCCCCC3)c2)cc1	?	?	nt	-2%	15	nt
O=C(NC(=S)Nc1nc(-c2ccc([N+](=O)[O-])cc2)cs1)c1ccco1	0%	3%	?	?	-9	2.2µM*
CCOC(=O)CNC(=O)c1ccc(C)cc1	-2%	-4%	-3%	15%	-10	43%
CCOC(=O)c1c(NC(=O)c2ccc(S(=O)(=O)N(CC(C)C)CC(C)C)cc2)sc2c1CCN(CC)C2	nt	nt	nt	8%	nt	nt
CCOc1ccc(NS(=O)(=O)c2cc(C(=O)NCCCN3CCCC3=O)ccc2C)cc1	-16%	16%	nt	0%	-10	nt
CCCCC1=C(C(=O)OCC)C(C(=O)OCC)Oc2ccccc21 (stereo not drawn)	-27%	-12%	-6%	?	-8	29%
SMILES	SW480 rerep	MCF10A rerep	VP16 counter	BCR signal inh	Giardia killer	RORgamma inh
O=C(COC(=O)/C=C/c1ccccc1Cl)NC(=O)NCc1ccccc1	-5%	4%	nt	?	21	nt
O=C(NC(=S)Nc1nc(-c2ccc(Br)cc2)cs1)c1ccco1	-4%	47%	8%	-9%	-8	2.8µM*
CCOC(=O)/C=c1\s/c(=C\c2ccc(C(=O)OC)cc2)c(=O)n1CC(=O)Nc1ccccc1	11%	?	-20%	?	-2	-1%
O=C(Nc1ccccc1)O/N=C(\c1ccccc1)c1ccccn1	1%	-1%	-7%	-9%	7	11µM*
Cc1ccc(S(=O)(=O)/N=C(\Nc2cc(C)on2)c2ccc(Cl)cc2)cc1	?	6%	0%	0%	-6	-20%
CC(C)Nc1nc(-c2ccccn2)nc(-c2ccccc2)c1C#N	?	0%	?	5%	-27	2.5µM*
CC(=O)Oc1cc(C)c(OC(C)=O)c2ccccc12	27µM*	?	-17%	nt	nt	-1%[10 µM]
CCCc1nnc(SCC(=O)NC2CC2)n1CC	6%	?	-8%	-12%	34	-6%
CC(=O)Oc1ccc(C2(c3ccc(OC(C)=O)cc3)C(=O)Nc3ccccc32)cc1	2%	0%	1%	nt	nt	30%
CCCCNC(=O)CCn1c(=O)c2cccn2c2ccc(F)cc21	-1%	?	-2%	1%	34	25%
O=C1Nc2cc(C(=O)NCCCN3CCOCC3)ccc2S/C1=C/c1cccc(Cl)c1	15µM*	16µM*	-7%	7%	10	-1%
CC(C)(C)OC(=O)NCC1CCC(C(=O)NC[C@H](CC(=O)O)c2ccc(Cl)cc2)CC1 (stereo partly drawn)	4%	3%	3%	-4%	-3	15%
OCCNc1c2ccccc2nc2c(F)c(F)c(F)c(F)c12	13µM*	?	7.9µM*	?	-13	10µM*
Cc1cccc(Oc2nc(-c3ccncc3)nc3ccccc23)c1	12%	?	-3%	1%	-22	-19%
N=c1c2c(-c3ccccc3)c(-c3ccccc3)oc2ncn1CCCN1CCOCC1	?	12µM*	?	?	29	?
CCCOc1ccc(-c2cn3ccccc3n2)cc1	-83%[1.84 µM]	27%	?	?	?	4.5µM*
O=C(Cn1nc(C(=O)O)c2ccccc2c1=O)NC12CC3CC(CC(C3)C1)C2	7%	?	3%	3%	-3	-12%
Cn1c(=O)c(C(=O)NNC(=O)c2ccccc2Br)c(O)c2ccccc21	?	11%	?	?	4	20µM*

Screens: PubChem, National Center for Advancing Translational Sciences (NCATS)
